TLR9-MyD88 inh = inhibitors of human TLR9-MyD88 binding | Q9NR96+Q99836 | CHO BLA complementation TLR9-MyD88, CCF4 FRET ratio | inhibition, % at 4.98 µM | 0.21% of 340,000 active;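 active means inhibition above the mean over all tested compounds plus 3 SD, cut at about 21% in these data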;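 further: 0% = DMSO only wells and 100% = clavulanate BLA inhibitor control wells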
Target sequence (Q99836 whole entry, looked up): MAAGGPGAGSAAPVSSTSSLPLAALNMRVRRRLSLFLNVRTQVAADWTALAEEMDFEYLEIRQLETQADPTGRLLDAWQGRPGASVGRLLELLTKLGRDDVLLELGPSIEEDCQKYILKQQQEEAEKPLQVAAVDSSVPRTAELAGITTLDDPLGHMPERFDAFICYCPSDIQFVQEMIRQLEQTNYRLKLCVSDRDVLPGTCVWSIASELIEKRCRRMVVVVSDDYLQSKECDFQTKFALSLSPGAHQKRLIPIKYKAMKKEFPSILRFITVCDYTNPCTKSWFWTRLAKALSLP
Target sequence (Q9NR96 whole entry, looked up): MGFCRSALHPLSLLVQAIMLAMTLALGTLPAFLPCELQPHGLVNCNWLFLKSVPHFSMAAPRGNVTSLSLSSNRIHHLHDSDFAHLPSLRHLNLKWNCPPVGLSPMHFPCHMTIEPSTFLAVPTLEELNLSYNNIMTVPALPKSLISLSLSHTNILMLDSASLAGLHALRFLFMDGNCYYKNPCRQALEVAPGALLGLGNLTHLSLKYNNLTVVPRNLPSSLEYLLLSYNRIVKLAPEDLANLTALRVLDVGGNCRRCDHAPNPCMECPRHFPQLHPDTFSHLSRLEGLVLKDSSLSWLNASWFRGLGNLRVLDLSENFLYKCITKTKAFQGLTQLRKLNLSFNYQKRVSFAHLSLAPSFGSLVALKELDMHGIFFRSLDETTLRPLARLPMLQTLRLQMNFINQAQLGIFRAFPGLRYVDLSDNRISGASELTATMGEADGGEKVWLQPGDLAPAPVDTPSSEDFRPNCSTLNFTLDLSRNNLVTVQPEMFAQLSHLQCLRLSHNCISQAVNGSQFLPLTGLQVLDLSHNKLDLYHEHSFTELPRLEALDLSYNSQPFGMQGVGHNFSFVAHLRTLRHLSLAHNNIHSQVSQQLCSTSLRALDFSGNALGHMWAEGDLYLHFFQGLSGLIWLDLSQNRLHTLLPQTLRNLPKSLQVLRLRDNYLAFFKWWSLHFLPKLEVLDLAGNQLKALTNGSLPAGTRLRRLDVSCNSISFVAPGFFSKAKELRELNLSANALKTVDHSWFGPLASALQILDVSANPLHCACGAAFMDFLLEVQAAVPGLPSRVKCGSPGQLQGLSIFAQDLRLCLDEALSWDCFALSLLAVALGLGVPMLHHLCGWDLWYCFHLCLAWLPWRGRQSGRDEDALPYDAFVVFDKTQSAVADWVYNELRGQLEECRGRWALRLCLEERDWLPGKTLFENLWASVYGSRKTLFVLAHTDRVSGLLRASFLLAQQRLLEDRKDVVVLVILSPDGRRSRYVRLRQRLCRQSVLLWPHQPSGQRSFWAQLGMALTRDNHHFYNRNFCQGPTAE
PRMT1 FP inh = PRMT1 (human) inhibition, primary screen; recombinant PRMT1, activity-based probe fluorescence polarization; inhibition, % at 2.79 µM; 1.3% of 370,000 active; AID 652257;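 active means inhibition above about 21% made by adding two undisclosed values, limit read from the data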
NOD2-RIPK2 inh = inhibitors of human NOD2-RIPK2 interaction; O43353; CHO BLA complementation NOD2-RIPK2, CCF4 ratio; inhibition, % at 4.98 µM; 0.38% of 360,000 active; in the data active means inhibition above about 21%;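 further: 0% = vehicle only and 100% = reference blocker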
Exocytosis inh = blocks lytic granule exocytosis. TALL-104 LAMP-1 surface exposure, flow cytometry; cells stimulated with thapsigargin and PMA. inhibition, % at 10 µM. 0.66% of 360,000 active;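 active means inhibition above about 55%, limit read from the data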
TLR4 MyD88 comp = TLR4-MyD88 interaction inhibition in cells. O00206+Q99836. HeLa CL3-4 TLR4/MyD88 BLA complementation, FRET ratio. inhibition, % at 8.4 µM. 0.18% of 200,000 active. AID 861; in the data active means inhibition above about 25%;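 further: 0% = vehicle and 100% = reference inhibitor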
ABHD5-PLIN5 inh = blocks binding of human ABHD5 to perilipin-5. inhibition, % at 4 µM. Split G. princeps luciferase complementation, luminescence, 4 h. 0.78% of 360,000 active. AID 602281;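 active means inhibition above the mean inhibition across every tested compound plus 3 SD, cut at about 22% in these data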;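 further: 0% = DMSO only wells and the 100% control is not disclosed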
PRMT1 inh conf = confirmation of human PRMT1 inhibitors; shares compounds with PRMT1 FP inh; recombinant His-PRMT1, activity-based probe fluorescence polarization; inhibition, % at 2.79 µM; 42% of 3,300 active; AID 687036;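 active means mean inhibition across replicates above the hit cutoff derived for the earlier primary screen, cut at about 22% in these data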
The depositor's hits bear a star; · = no result given. This is a sample that favours compounds with a hit; in the whole collection about 2.6% have one here.

SMILES	TLR9-MyD88 inh	PRMT1 FP inh	NOD2-RIPK2 inh	Exocytosis inh	TLR4 MyD88 comp	ABHD5-PLIN5 inh	PRMT1 inh conf
Cc1ccc(N2C(=O)CC(Sc3ccccc3C(=O)O)C2=O)cc1 (stereo not given)	-10	86*	-5	7	-3	15	24*
CCc1c(Cc2ccccc2)ncn1CCc1ccccc1OC	·	1	·	·	·	·	·
Nc1[nH]c(C(=O)c2ccccc2)c(-c2ccc3ccccc3c2)c1C(=O)NCc1cccc2ccccc12	·	0	·	·	·	·	·
CCN(CC)CCSc1nc(O)c(-c2ccccc2)c(=O)n1-c1ccccc1	-13	25*	-8	-1	-13	2	16
COc1ccc(N(CC(=O)N/N=C/c2ccc(-c3ccc([N+](=O)[O-])cc3)o2)S(=O)(=O)c2ccc(C)cc2)cc1	4	-1	-5	-1	5	-8	·
COCCNC(=S)N(CCc1c(C)[nH]c2ccc(C)cc12)Cc1ccco1	-6	7	3	5	0	-2	·
c1ccc2c(c1)OCc1nccn1-2	·	-3	·	·	·	·	·
COc1cccc(N2CCN(CC(=O)NCc3ccco3)CC2)c1	·	3	·	·	·	·	·
CC(=O)NC1=NC(=O)/C(=C/c2cc(C)n(-c3cccc(C(=O)O)c3)c2C)S1	·	57*	-7	-6	-1	-18	9
CCCOc1ccc(-c2nc(=S)[nH][nH]2)cc1	-11	46*	-5	10	12	-14	12
CCOC(=O)CNC(=O)CSc1nc(Cc2cccs2)nc2ccccc12	-5	27*	-13	1	4	-39	22*
COC(=O)c1c(NC(=O)CCl)sc(C(=O)N2CCOCC2)c1C	-6	7	6	-8	·	16	·
COc1ccc(NC(=S)N(CCC(C)C)C2CCN(C(C)C)CC2)cc1Cl	-4	54*	-2	14	·	-10	55*
O=C1c2ccccc2[C@@H]2Cc3csc[n+]3[C@H]12	·	85*	1	1	·	-15	83*
Cc1ccc2nc(-c3ccc(NC(=O)CSc4nnc(-c5cccc(Cl)c5)n4Cc4ccco4)cc3)sc2c1	·	47*	·	·	·	·	13
COc1ccc(CN(C)CC(O)COC(c2ccc(OC)cc2)c2ccc(OC)cc2)cc1 (stereo not given)	-7	2	-1	41	·	11	·
CC(=O)CC[C@@H]1CC[C@]2(CCCN(C(=O)C(C)(C)C)C2)O1	·	-1	·	·	·	·	·
CCOc1ccc(N2C(=O)/C(=C/c3ccco3)N(C)C2=S)cc1	-1	0	-4	1	-12	-4	·
Cc1ccc(NCc2ccc(O)c3ncccc23)cc1	0	5	5	1	-11	2	·
OCC[C@H]1C[C@H](O)[C@@H](O)[C@]2(Cc3ccccc3CCO2)O1	1	0	3	4	·	6	·
CC(C)(C)c1nn(-c2ccccc2)c2nc(Cl)c(C=O)cc12	-4	·	-2	2	-8	1	·
CCCCCOc1ccc(C(=O)CCN2CCOCC2)cc1	3	26*	5	7	·	10	2
O=C(Nc1cccc(S(=O)(=O)Nc2ccccc2F)c1)c1ccc2ccccc2n1	0	43*	-5	5	4	-4	12
COc1ccccc1N1C(=O)c2cccc3c(N(C)CCO)ccc(c23)C1=O	-7	66*	4	-8	·	7	47*
CN(C)C(CNC(=O)c1cccc(S(=O)(=O)Nc2ccc(SC(F)F)cc2)c1)c1ccccc1 (stereo not given)	-7	44*	-5	-2	·	-3	62*
Cc1ccc([C@@H]2C3COCC=C3C(C#N)=C(N)C2(C#N)C#N)o1 (stereo not given in full)	3	28*	4	2	12	0	6
O=C1Nc2ccccc2S/C1=C/NCc1ccccc1Cl	-6	20	-3	-1	6	-7	·
c1coc(-c2nnc3sc(Cc4cccs4)nn23)c1	-3	64*	-1	-2	-8	0	5
COc1cccc(/C=C2\SC(=O)N(CCC(=O)N3CCC(C(=O)O)CC3)C2=O)c1	8	30*	-3	-2	·	-1	2
